Bioassay records (PubChem)
DRD3 antagonist – qHTS of D3 Dopamine Receptor Antagonist: qHTS; 2.5% of 360,000 active; max response, negative = inhibition, %; AID 652054, 2013; D3R cells, DiscoveRx beta-arrestin luminescence, antagonist mode; hits give low values; D(3) dopamine receptor (Homo sapiens), P35462; in the data active means max response below about -50%; inconclusive means no clear call, values can overlap the other calls; further: on the % scale 0 is the no-effect control and ±100 the full control effect
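Cells plated overnight at 1500 cells/well, then exposed to library compounds with dopamine controls for 90 minutes at 37 degrees C. DiscoveRx reagent added for 30–60 minutes at room temperature; luminescence read, quantitative HTS format.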
ClpP mod – qHTS Assay for Activators of ClpP; 1.9% of 340,000 active; ATP-dependent Clp protease proteolytic subunit (Bacillus subtilis (strain 168)), P80244; AID 651965, 2013; purified B. subtilis ClpP, FRET peptide cleavage, 20 min; Potency, µM (highest dose often 57.5 µM), inactives show at the highest dose activity change, negative = active; active means well fitted falling curve with a large enough effect; inconclusive means small, poorly fitted or top-dose-only effect; inactive means no such curve, though single readings can be large or run the other way; further: potency means the concentration at half of the fitted maximal effect; the source files actives as falling curves though it sought activators and does not explain the sign; nearly all actives have a fitted effect of over 65% in size
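Purified B. subtilis ClpP, 10 microg/mL final in Tris/HCl pH8 with KCl, BSA, glycerol and Tween-20, cleaved an Abz/nitrotyrosine-quenched decapeptide. Fluorescence (ex 320, em 430) was read at 0 and 20 min at room temperature. Delta was normalized to 5.8 microM ADEP and DMSO/no-enzyme controls.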
TDP1 cell CPT – qHTS for Inhibitors of human tyrosyl-DNA phosphodiesterase 1 (TDP1): qHTS in cells in presence of CPT; chicken DT40 Tdp1-/-;hTDP1 cells + 20 nM CPT, ATP luminescence, 48 h; Potency, µM (top dose mostly 46.2 µM), inactives show at the top dose activity change, negative = growth inhibition, most hits filed as inhibitors; 12% of 420,000 active; further: potency means the concentration at half of the fitted maximal effect; on the % scale 0 is the no-effect control and ±100 the full control effect; nearly all actives have a fitted effect of over 55% in size
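Chicken DT40 Tdp1-/- cells complemented with human TDP1, 400 cells/well, exposed to compounds plus 20 nM camptothecin for at least 48 h at 37 C; viability read as ATP content by CellTiter-Glo luminescence.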
D3 ag – qHTS of D3 Dopamine Receptor Agonist: qHTS. D(3) dopamine receptor (Homo sapiens), P35462. 0.58% of 410,000 active. AID 652048, 2013. D3R DiscoveRx beta-arrestin cells, luminescence, 90 min. max activation, %; in the data active means max activation above about 30%; further: 0% is about no effect
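Cells at 1500/well, incubated overnight, then treated with pinned compounds (dopamine as control) for 90 min at 37 degrees C. DiscoveRx reagent added for 30 - 60 minutes at room temperature; luminescence read.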
IL1B secr inh – qHTS for Inhibitors of Inflammasome Signaling: IL-1-beta AlphaLISA Primary Screen. THP-1 LPS/ATP IL-1B secretion, AlphaLISA, 16 h; hits give low values. activity change, % at 57.5 µM. 4.7% of 360,000 active. AID 743279, 2014; in the data active means activity change below about -50%; inconclusive means mostly about -30% to -49%; further: on the % scale 0 is the no-effect control and ±100 the full control effect
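Secreted IL-1B measured by AlphaLISA bead assay after 16 h compound exposure of THP-1 cells; compounds (final up to 57.5 uM) added 1 h before LPS (250 ng/mL) and ATP (1.25 mM) stimulation; lower signal means less secretion.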
DT40 TDP1 no CPT – qHTS for Inhibitors of human tyrosyl-DNA phosphodiesterase 1 (TDP1): qHTS in cells in absence of CPT | DT40 Tdp1-/- hTDP1 cells, no CPT, ATP luminescence, 48 h | Potency, µM (titrated, usually from 46.2 µM), for the others: at the top dose activity change, negative = growth inhibition, usual class: inhibitors | 15% of 420,000 active | AID 686978, 2013; further: potency means the concentration at half of the fitted maximal effect; on the % scale 0 is the no-effect control and ±100 the full control effect; nearly all actives have a fitted effect of over 55% in size
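Seeded 400 DT40-hTDP1 cells/well (vehicle DMSO, no 20 nM CPT); pinned compounds; ≥48 hr at 37 °C; CellTiter-Glo luminescence as viability measure.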
* marks the source's active call; other numbers are inactive results; ? = inconclusive; nt = no result shown; ! = not active in a repeat; [ ] = remark or other dose. Sampled rows, rich in hits. Any-hit rate of the full collection: about 21%. Unless noted, the call rests on the fitted dose curve; in most records, active means well fitted inhibition curve with a large enough effect; inconclusive means small, poorly fitted or top-dose-only effect; inactive means flat fitted curve, though single readings scatter.

SMILES	DRD3 antagonist	ClpP mod	TDP1 cell CPT	D3 ag	IL1B secr inh	DT40 TDP1 no CPT
CCCCn1c(O)c(/C=C2/C=CC=N2)c(=O)[nH]c1=O	5.3	nt	18.4µM*	12.6	-10.0	4.11µM*
Cc1ccc(C)c(NP(=O)(Oc2ccccc2)Oc2ccccc2)c1	21.3	-1.3%	?	9.6	?	16.4µM*
Cc1ccc(-n2c(C)nc3ccccc3c2=O)c(C)c1	25.6	-0.4%	?	5.4	6.6	16.4µM*
Cc1ccc2c(c1)[C@]13CCCC[C@@H]1[C@H](C2)N(C)CC3	nt	nt	-4.0%	6.6	nt	-19.9%
O=C(Nc1ncc(Cc2ccccc2)s1)C1=NCCN1	-24.8	nt	-27.9%	-0.7	-6.0	?
CC12CCC(=O)C=C1CC(N1CC1)C1C2CCC2(C)C(O)CCC12 (stereo unspecified)	13.7	-3.3%	1.84µM*	-2.4	-3.1	2.59µM*
CCCCn1c(CN2CCN(c3ccc(F)cc3)CC2)nc2c1c(=O)n(C)c(=O)n2C	5.7	-1.3%	1.64µM*	4.6	47.3	1.64µM*
CNCC/C=C\c1cccnc1	nt	nt	-4.9%	nt	nt	-22.2%
Nc1ccncc1	43.0	-8.9%	-23.6%	2.4	18.1	15.2%
Nc1c(C(=O)Nc2ccc(Cl)c(C(F)(F)F)c2)sc2nc3c(cc12)N1CCC3CC1	nt	4.0%	13µM*	1.2	nt	13µM*
Cc1ccc(S(=O)(=O)NP(=O)(Oc2ccccc2)Oc2ccccc2)cc1	5.0	0.5%	16.3%	-3.3	0.0	-2.0%
Cc1o[nH]c(=O)c1C[C@@H](N)C(=O)O	nt	nt	0.6%	nt	nt	-0.8%
CCOC(=O)c1c(/N=C/C2C(=O)NC(=O)NC2=O)sc2c1CCC2	-7.1	nt	10.5%	0.3	-9.5	6.2%
Oc1c(Cl)c(Cl)c(Cl)c(Cl)c1Cl	38.3	-0.5%	?	2.5	-11.3	20.6µM*
CCc1ccc(-n2c(SC(CC)C(=O)N(CC)CC)nc3n[nH]c(C)c3c2=N)cc1 (stereo unspecified)	nt	-3.6%	2.59µM*	15.7	nt	2.59µM*
COC(=O)C1=C(N)Oc2c(c(=O)oc3ccccc23)C1c1cccnc1 (stereo unspecified)	21.5	-1.9%	-10.7%	-0.4	47.1	-15.1%
CCCCC1(CCCC)C(=O)NC(=Nc2cccc(C)c2)NC1=O	?	-2.2%	16.4µM*	1.5	-56.1*	18.4µM*
Cc1ccc(N2CCN(C(=O)c3cn(CC4CCCCC4)nn3)C(C)C2)cc1 (stereo unspecified)	-12.7	-0.5%	18.4µM*	-6.9	-5.4	?
O=[N+]([O-])c1ccc(NCCO)c2ncccc12	1.0	-0.5%	-3.9%	-16.1	13.8	-27.5%
Nc1c(C(=O)Nc2ccc(Cl)cc2)sc2nc3c(cc12)N1CCC3CC1	nt	4.1%	?	2.1	nt	16.4µM*
CC1N(C)c2cc(NC(=O)c3ccco3)c(P(=O)(Nc3ccc([N+](=O)[O-])cc3)N3CCOCC3)cc2C1(C)C (stereo unspecified)	-7.9	-1.5%	4.61µM*	0.7	-54.9*	5.17µM*
COc1ccc(CNC(=O)c2cnn3c(C)c(Cc4ccc(F)cc4)c(C)nc23)cc1	nt	4.1%	16.4µM*	-5.6	nt	14.6µM*
COC(=O)C1=C(c2ccccc2)C[C@@H]2CC[C@H]1N2C(=O)NCCO	22.9	1.0%	13.0%	6.4	8.6	-0.1%
COc1ccc(CCNC(=O)CCCCn2c(=O)c3ccccc3n(Cc3ccccc3Cl)c2=O)cc1OC	nt	-9.3%	?	-17.9	nt	?
CCCn1c(C)c(C(=O)c2cccc3ccccc23)c2ccccc21	4.8	0.9%	26.6µM*!	5.5	-20.9	13.3µM*
SMILES	DRD3 antagonist	ClpP mod	TDP1 cell CPT	D3 ag	IL1B secr inh	DT40 TDP1 no CPT
O=C(CN1CCCCC1)NCC(=O)Nc1ccc(Br)cc1C(=O)c1ccccc1	1.1	-1.5%	16.4µM*	-2.4	22.6	18.4µM*
COc1cc(C(=O)Nc2ccc(Br)cc2C(=O)c2ccccc2Cl)cc(OC)c1OC	2.0	-3.0%	?	1.3	27.6	23.1µM*
N#Cc1cc2c(nc1SCC(=O)Nc1ccc(Cl)cc1)C1CCN2CC1	14.2	8.2%	?	10.4	-18.6	?
CCOC(=O)c1c(NC(=O)c2c(N)n(CCCOC)c3nc4ccccc4nc23)sc2c1CCCC2	6.6	-10.2%	-4.3%	1.2	1.4	?
CN1C(=O)/C(=C/c2cccn2-c2ccc3ccccc3c2)C(=O)NC1=S	-1.7	-3.3%	3.26µM*	-3.9	-116.9*	5.17µM*
O=C(Nc1ccc(Cl)cc1C(=O)c1ccccc1)c1ccccc1Br	nt	1.4%	?	0.8	nt	2.91µM*
CN(CCS(=O)(=O)c1ccc(Cl)cc1)Cc1cccnc1	0.9	nt	-29.6%	1.7	?	?
COc1ccc(NC(=O)c2sc3nc4c(cc3c2N)N2CCC4CC2)cc1OC	nt	-6.1%	?	1.1	nt	25.9µM*
O=C1CC(N2CC=C(c3ccc(F)cc3)CC2)C(=O)N1c1ccc(F)cc1 (stereo unspecified)	19.0	-5.4%	?	-0.9	-16.9	?
Oc1ccccc1-[n+]1c(-c2ccccc2)cc(-c2ccccc2)c(O)c1-c1ccccc1	10.7	-5.2%	?	-16.0	3.9	?
